# Laboratory results from ChEMBL document CHEMBL1961873, “Compounds: GSK PKIS; Assays: Nanosyn kinase panel” (2012).
# Tests used:
# [1] = target: Sphingosine kinase 1 (Homo sapiens) (UniProt Q9NYA1); conditions: at 1 µM;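 further: mean SPHK1 inhibition value reported from the GSK PKIS kinase panel screen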
# [2] = target: T1, Sphingosine kinase 2 (Homo sapiens) (UniProt Q9NRA0); conditions: at 0.1 µM
# T1 sequence (whole entry): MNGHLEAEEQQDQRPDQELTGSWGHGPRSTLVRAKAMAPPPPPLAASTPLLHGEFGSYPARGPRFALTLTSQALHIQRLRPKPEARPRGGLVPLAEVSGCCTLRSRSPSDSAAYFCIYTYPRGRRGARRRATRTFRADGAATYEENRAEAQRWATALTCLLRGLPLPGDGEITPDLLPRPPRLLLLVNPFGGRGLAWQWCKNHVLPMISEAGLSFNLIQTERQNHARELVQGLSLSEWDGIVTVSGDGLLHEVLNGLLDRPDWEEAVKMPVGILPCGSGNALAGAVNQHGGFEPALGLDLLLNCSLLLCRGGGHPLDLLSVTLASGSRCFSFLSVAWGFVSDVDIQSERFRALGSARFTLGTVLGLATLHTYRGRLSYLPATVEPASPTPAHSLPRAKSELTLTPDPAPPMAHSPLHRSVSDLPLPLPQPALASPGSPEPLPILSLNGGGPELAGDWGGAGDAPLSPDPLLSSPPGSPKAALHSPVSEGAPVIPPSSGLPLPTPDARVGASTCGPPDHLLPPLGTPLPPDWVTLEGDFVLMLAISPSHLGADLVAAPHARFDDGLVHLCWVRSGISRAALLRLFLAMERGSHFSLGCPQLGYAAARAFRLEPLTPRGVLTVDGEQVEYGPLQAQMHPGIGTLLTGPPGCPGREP
# [3] = target: T1, Sphingosine kinase 2 (Homo sapiens); conditions: at 1 µM
# [4] = target: Casein kinase II subunit alpha (Homo sapiens) (UniProt P68400); conditions: at 0.1 µM
# Sequence of Casein kinase II subunit alpha (Homo sapiens) (P68400 whole entry, looked up): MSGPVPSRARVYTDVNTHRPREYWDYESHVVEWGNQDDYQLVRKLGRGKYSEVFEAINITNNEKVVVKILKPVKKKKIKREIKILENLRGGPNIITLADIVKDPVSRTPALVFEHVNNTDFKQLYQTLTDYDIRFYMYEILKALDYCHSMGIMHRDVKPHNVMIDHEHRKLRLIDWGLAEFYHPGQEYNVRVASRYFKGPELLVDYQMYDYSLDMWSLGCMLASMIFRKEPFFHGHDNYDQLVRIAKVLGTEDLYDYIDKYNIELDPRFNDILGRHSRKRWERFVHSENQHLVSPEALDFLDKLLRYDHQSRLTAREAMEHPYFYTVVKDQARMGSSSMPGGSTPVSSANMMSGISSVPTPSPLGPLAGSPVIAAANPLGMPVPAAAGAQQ
# [5] = target: Casein kinase II subunit alpha (Homo sapiens) (UniProt P68400); conditions: at 1 µM
# [6] = target: T2, Inhibitor of nuclear factor kappa-B kinase subunit alpha (Homo sapiens) (UniProt O15111); conditions: at 0.1 µM
# T2 sequence (whole entry): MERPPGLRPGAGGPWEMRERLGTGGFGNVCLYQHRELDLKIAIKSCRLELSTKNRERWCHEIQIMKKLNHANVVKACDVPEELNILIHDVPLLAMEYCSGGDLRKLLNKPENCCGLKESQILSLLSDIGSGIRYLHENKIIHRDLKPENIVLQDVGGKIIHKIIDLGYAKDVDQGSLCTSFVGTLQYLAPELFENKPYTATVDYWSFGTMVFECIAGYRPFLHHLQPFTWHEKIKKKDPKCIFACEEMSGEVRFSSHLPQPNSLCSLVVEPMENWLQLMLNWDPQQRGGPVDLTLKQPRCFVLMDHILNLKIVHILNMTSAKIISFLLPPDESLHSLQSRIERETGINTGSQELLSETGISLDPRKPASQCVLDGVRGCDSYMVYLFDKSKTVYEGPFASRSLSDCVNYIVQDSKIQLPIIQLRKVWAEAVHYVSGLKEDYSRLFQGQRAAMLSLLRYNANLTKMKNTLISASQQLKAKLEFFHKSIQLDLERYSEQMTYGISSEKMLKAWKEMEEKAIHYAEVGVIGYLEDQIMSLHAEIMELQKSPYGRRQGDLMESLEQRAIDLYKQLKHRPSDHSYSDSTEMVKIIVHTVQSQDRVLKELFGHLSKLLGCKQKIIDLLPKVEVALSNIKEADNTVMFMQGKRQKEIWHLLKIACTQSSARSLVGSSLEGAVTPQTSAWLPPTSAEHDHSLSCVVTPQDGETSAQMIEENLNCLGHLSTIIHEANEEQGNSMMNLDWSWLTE
# [7] = target: T2, Inhibitor of nuclear factor kappa-B kinase subunit alpha (Homo sapiens); conditions: at 1 µM
# [8] = target: T3, Inhibitor of nuclear factor kappa-B kinase subunit beta (Homo sapiens) (UniProt O14920); conditions: at 0.1 µM
# T3 sequence (whole entry): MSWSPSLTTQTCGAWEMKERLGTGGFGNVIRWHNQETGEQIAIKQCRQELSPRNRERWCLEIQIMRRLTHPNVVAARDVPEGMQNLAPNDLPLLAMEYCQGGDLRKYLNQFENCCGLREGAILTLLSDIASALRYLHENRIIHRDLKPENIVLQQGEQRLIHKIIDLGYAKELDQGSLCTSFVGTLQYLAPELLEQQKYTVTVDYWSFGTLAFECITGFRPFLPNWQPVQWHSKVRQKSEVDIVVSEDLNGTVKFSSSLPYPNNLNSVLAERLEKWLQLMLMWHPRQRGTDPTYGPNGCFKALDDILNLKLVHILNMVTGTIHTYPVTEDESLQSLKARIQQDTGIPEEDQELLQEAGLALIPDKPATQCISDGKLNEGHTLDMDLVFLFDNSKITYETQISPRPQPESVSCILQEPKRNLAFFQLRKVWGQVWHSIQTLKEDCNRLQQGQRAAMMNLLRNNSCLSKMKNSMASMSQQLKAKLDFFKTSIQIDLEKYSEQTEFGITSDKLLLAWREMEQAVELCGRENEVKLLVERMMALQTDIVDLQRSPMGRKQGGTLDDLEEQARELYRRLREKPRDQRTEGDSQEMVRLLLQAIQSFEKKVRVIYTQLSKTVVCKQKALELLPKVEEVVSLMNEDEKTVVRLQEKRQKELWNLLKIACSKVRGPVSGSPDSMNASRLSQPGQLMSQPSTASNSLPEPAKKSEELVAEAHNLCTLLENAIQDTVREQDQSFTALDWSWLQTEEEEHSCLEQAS
# [9] = target: T3, Inhibitor of nuclear factor kappa-B kinase subunit beta (Homo sapiens); conditions: at 1 µM
# [10] = target: T4, Inhibitor of nuclear factor kappa-B kinase subunit epsilon (Homo sapiens) (UniProt Q14164); conditions: at 0.1 µM
# T4 sequence (whole entry): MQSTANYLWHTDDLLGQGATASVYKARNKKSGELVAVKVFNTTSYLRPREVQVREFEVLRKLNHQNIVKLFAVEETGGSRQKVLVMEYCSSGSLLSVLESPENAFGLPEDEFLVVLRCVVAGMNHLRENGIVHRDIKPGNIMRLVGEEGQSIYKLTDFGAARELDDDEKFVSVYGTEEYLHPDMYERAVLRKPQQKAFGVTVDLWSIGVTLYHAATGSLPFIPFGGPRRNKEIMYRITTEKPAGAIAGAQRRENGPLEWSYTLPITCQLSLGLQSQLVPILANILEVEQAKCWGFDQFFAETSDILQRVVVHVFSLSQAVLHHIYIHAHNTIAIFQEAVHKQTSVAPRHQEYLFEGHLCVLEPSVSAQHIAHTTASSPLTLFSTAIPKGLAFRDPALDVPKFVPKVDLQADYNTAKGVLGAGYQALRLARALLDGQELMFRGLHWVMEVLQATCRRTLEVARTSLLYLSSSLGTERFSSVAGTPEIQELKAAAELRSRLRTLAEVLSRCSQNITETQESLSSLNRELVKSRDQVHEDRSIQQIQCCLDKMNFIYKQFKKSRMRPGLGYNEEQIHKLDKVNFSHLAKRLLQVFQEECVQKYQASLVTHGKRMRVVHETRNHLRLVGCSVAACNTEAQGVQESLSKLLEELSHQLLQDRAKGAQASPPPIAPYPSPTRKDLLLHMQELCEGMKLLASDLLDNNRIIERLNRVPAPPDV
# [11] = target: T4, Inhibitor of nuclear factor kappa-B kinase subunit epsilon (Homo sapiens); conditions: at 1 µM
# [12] = target: T5, Serine/threonine-protein kinase Nek1 (Homo sapiens) (UniProt Q96PY6); conditions: at 0.1 µM
# T5 sequence (whole entry): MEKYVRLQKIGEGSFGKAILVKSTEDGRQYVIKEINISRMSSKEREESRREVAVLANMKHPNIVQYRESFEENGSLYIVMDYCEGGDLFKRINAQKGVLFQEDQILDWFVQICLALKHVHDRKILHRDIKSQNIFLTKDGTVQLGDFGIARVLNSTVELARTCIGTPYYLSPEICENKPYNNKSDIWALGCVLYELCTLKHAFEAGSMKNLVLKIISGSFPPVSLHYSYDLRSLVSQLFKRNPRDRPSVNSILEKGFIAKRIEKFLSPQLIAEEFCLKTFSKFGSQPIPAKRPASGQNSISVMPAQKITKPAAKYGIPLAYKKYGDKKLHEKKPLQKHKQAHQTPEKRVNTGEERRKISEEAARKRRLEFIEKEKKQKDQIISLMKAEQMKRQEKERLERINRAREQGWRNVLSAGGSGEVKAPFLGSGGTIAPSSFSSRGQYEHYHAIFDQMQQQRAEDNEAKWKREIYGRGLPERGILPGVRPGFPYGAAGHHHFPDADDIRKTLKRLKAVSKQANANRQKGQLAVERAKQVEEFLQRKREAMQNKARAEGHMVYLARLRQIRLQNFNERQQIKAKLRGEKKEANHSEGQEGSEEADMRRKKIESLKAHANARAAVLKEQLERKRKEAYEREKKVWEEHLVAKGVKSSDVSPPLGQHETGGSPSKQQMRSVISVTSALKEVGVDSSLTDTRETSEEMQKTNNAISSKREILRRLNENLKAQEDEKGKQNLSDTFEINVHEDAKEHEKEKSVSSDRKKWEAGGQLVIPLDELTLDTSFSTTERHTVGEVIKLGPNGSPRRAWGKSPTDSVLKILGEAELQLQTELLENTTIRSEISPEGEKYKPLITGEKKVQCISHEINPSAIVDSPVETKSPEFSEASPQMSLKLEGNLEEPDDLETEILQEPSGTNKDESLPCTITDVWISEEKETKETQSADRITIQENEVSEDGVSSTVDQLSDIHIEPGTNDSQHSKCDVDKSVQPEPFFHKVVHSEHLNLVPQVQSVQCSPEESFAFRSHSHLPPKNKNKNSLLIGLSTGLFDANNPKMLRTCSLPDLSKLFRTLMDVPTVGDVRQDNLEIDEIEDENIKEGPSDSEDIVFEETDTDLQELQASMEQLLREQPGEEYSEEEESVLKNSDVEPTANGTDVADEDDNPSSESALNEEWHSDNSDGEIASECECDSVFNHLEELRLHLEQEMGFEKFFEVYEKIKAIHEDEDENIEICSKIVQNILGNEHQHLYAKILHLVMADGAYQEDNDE
# [13] = target: T5, Serine/threonine-protein kinase Nek1 (Homo sapiens); conditions: at 1 µM
# [14] = target: T6, Serine/threonine-protein kinase Nek2 (Homo sapiens) (UniProt P51955); conditions: at 0.1 µM
# T6 sequence (whole entry): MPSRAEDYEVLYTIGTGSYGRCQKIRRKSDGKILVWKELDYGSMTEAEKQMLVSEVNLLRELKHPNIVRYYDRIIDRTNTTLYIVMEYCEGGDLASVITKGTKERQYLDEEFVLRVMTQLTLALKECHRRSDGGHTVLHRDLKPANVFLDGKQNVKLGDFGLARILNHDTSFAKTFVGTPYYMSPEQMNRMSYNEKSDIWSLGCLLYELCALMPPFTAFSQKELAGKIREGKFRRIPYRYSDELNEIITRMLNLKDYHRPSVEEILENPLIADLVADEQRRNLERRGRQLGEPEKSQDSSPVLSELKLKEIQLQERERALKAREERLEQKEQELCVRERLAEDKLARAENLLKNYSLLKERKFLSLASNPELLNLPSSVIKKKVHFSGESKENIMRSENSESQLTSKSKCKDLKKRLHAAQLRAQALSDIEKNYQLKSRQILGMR
# [15] = target: T6, Serine/threonine-protein kinase Nek2 (Homo sapiens); conditions: at 1 µM
# [16] = target: Serine/threonine-protein kinase Nek6 (Homo sapiens) (UniProt Q9HC98); conditions: at 0.1 µM
# Sequence of Serine/threonine-protein kinase Nek6 (Homo sapiens) (Q9HC98 whole entry): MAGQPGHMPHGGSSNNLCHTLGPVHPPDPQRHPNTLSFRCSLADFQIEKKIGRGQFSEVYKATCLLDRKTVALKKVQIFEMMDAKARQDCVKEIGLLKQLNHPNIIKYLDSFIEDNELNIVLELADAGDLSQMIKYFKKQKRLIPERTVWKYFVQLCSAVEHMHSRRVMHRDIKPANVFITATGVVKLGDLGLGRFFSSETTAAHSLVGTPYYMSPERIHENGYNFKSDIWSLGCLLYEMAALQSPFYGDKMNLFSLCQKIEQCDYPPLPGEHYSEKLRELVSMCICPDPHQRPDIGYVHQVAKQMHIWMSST
# [17] = target: Serine/threonine-protein kinase Nek6 (Homo sapiens) (UniProt Q9HC98); conditions: at 1 µM
# [18] = target: Serine/threonine-protein kinase Nek7 (Homo sapiens) (UniProt Q8TDX7); conditions: at 0.1 µM
# Sequence of Serine/threonine-protein kinase Nek7 (Homo sapiens) (Q8TDX7 whole entry, looked up): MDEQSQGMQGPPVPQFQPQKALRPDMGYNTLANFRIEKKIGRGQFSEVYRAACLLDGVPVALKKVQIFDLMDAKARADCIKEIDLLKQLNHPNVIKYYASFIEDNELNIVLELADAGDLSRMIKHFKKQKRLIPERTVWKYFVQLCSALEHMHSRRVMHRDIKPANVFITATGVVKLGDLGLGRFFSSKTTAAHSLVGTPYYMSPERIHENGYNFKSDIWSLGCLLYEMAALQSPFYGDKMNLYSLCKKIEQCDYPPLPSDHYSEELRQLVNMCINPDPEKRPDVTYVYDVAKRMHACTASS
# [19] = target: Serine/threonine-protein kinase Nek7 (Homo sapiens) (UniProt Q8TDX7); conditions: at 1 µM
# [20] = target: T7, Serine/threonine-protein kinase Nek9 (Homo sapiens) (UniProt Q8TD19); conditions: at 0.1 µM;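 further: reported value is the mean percent inhibition of NEK9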
# T7 sequence (whole entry): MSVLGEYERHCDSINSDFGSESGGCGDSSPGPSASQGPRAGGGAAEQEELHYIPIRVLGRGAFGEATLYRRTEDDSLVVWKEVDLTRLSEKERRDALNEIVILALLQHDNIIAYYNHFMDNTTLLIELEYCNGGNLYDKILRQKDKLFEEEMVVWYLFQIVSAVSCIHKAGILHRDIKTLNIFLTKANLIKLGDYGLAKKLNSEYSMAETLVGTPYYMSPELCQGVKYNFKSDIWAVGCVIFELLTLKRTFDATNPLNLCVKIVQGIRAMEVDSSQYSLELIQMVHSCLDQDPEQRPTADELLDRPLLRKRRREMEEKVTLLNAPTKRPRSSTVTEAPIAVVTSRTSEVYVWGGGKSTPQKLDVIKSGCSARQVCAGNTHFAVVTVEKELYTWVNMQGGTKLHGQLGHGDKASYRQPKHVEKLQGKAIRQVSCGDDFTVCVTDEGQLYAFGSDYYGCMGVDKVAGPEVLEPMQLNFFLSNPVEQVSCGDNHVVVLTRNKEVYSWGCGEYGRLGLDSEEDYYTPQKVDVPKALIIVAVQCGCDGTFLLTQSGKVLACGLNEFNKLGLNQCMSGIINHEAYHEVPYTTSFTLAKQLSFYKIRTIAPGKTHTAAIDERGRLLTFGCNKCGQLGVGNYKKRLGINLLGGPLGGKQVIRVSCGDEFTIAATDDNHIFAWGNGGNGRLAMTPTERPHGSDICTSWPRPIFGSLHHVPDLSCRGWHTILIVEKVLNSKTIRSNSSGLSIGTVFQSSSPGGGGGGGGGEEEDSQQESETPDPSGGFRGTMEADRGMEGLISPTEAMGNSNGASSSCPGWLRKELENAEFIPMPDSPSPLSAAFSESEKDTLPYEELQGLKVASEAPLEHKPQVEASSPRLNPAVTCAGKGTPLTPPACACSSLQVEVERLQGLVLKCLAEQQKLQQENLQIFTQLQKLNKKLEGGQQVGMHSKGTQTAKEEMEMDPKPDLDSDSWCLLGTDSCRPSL
# Sequence of Sphingosine kinase 1 (Homo sapiens) (Q9NYA1 whole entry): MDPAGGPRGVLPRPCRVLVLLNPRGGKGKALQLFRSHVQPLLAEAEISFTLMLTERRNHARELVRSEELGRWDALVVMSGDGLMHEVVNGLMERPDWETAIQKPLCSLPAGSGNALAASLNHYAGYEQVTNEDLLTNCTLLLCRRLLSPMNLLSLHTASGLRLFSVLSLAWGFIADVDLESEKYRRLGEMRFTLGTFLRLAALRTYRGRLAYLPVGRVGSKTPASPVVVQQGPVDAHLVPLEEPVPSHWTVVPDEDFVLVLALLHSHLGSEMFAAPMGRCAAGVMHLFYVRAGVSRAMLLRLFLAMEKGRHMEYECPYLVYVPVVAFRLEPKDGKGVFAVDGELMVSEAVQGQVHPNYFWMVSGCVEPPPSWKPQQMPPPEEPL
smiles,measurement,setting,value
COc1cc2ncnc(Nc3ccc4c(cnn4Cc4ccccc4)c3)c2cc1OC,inhibition,[1],2.19%
same,inhibition,[2],0.07%
same,inhibition,[3],0.14%
same,inhibition,[4],-5.08%
same,inhibition,[5],4.31%
same,inhibition,[6],2.23%
same,inhibition,[7],8.23%
same,inhibition,[8],3.63%
same,inhibition,[9],3.81%
same,inhibition,[10],2.69%
same,inhibition,[11],4.31%
same,inhibition,[12],1.6%
same,inhibition,[13],0.76%
same,inhibition,[14],2.52%
same,inhibition,[15],-2.69%
same,inhibition,[16],9.32%
same,inhibition,[17],3.49%
same,inhibition,[18],0.26%
same,inhibition,[19],6.18%
same,inhibition,[20],6.67%
